# PubChem BioAssay AID686964 (The Scripps Research Institute Molecular Screening Center, 2013)
# About 1,100 (0.3%) of roughly 370,000 compounds were called active. The sample as a whole holds a higher share of actives than the screen did. A number with no mark means an inactive call. No stated cut-off is given here; in the data, active means inhibition above about 13%; inactive means the rest.
# Biological target: Methyl-CpG-binding domain protein 2 (Homo sapiens) (UniProt Q9UBB5)
# Test: inhibitors of MBD2 binding to methylated DNA, primary screen, biochemical, TR-FRET, DNA-binding domain, human (AID 686964)
# Conditions: MBD2 binding to methylated oligonucleotide, at 4.4 µM, hits give high values
# Sequence of Methyl-CpG-binding domain protein 2 (Homo sapiens) (Q9UBB5 whole entry, looked up, the tested form may be a part): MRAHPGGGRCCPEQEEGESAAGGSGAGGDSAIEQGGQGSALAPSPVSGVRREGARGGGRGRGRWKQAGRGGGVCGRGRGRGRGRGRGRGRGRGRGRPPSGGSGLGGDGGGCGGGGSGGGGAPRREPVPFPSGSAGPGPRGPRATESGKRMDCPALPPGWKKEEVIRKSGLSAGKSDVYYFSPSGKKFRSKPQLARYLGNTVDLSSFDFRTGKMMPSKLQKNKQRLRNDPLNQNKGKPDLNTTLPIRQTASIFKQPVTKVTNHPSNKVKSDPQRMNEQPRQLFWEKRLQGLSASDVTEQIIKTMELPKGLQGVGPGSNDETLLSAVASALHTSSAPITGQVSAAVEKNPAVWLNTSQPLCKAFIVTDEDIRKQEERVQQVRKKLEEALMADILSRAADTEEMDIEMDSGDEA
row,Structure (SMILES),inhibition
1,CN(C)C(=O)Oc1cc(=O)n2c3c(cccc13)CCC2,-1%
2,O=C(O)C1CSC(c2cccnc2)N1 (stereo not given),-2.74%
3,O=C(O)CCn1cc(C=C2C(=O)NC(=S)NC2=O)c(-c2cccc(Br)c2)n1,2.88%
4,Cc1ccnc(-n2c(C)cc(/C=C3\C(=O)NC(=S)N(C)C3=O)c2C)c1,-7.85%
5,CO[C@H]([C@H](C)/C=C/N(C)C=O)[C@@H](C)C(=O)CC[C@H](C)[C@H](O)[C@H](C)[C@H]1OC(=O)/C=C/C(C)=C/[C@H](O)[C@H](OC)C[C@@H]2C=CC[C@@H](C[C@H](OC)[C@@]3(CO3)[C@@H](OC)C[C@@H](OC)[C@@H]1C)O2,3.68%
6,O=C1NC(=O)N(Cc2ccco2)C(=O)/C1=C\c1ccc(-c2ccc(F)cc2)o1,31.9% (active)
7,COP(=O)(Sc1ccccc1)C(Cc1ccccc1)NC(=O)OCc1ccccc1 (stereo not given),1.01%
8,COc1cc2nc(N3CCN(C(=O)[C@@H]4CCCO4)CC3)nc(N)c2cc1OC,2.48%
9,Cc1ccccc1CCC[C@@H](CC1CCCCC1)CN(C)C(=O)Oc1ccccc1,-0.69%
10,CSc1ccc(C(=O)C2CCCN(Cc3ccn[nH]3)C2)cc1 (stereo not given),-7.23%
11,CC(C)c1ccc(-n2c(O)c(/C=N/N3CCOCC3)c(=O)[nH]c2=S)cc1,-0.85%
12,Cc1cc(/C=C2/C(=O)NC(=O)N(Cc3ccco3)C2=O)c(C)n1-c1ccc(C(=O)O)cc1,23.8% (active)
13,CC(C)(C)[C@]1(O)C[C@@H]2OC(=O)C[C@@]23C(=O)O[C@@H]2OC(=O)[C@H](O)[C@]213,-1.05%
14,COC(=O)C1=C(c2ccccc2OCc2ccccc2)C[C@@H]2CC[C@H]1N2C(=O)NCc1ccc(OC)cc1,-6.77%
15,COc1ccc(N2C(=O)/C(=C/c3ccco3)C(=O)NC2=S)cc1,32% (active)
